Test results as given in PubChem BioAssay (NCATS).
A number with no mark means an inactive call. Results filed as inconclusive are left out. Where a call stands in place of a potency, no number is given. Calls of active or inactive are those of the source. Unless noted, calls come from the whole dose curve; as a rule, active = well fitted curve in the direction sought with a large enough effect; inconclusive = small, poorly fitted or top-dose-only effect, or another doubt; inactive = no such curve, though single readings can be large; an effect the other way counts as inactive or inconclusive.

Key:
[1] = qHTS for Inhibitors of Plasmodium falciparum (CP250) proliferation (AID 504320); note: potency is the fitted concentration of half-maximal effect
Outline: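 Erythrocytes infected with P. falciparum line (0.3% parasitemia, 2.5% hematocrit final) incubated with compounds 72 h at 37 °C, 5% CO2; SYBR Green lysis buffer added, fluorescence read next day. Normalized to 0.29 uM artemisinin and DMSO.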

[2] = target: Atrial natriuretic peptide receptor 1 (Homo sapiens) (UniProt P16066); experiment: Natriuretic polypeptide receptor (hNpr1) antagonism - Pilot CMLD screen (AID 1347052; calls by dose curve;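 note: HEK293 cells with hNpr1 stimulated by hNppA peptide at 0.1 nM; cGMP level read as GloSensor luciferase luminescence after agonist stimulation; series mostly up to about 9.2 µM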)
Atrial natriuretic peptide receptor 1 (Homo sapiens), sequence (P16066 whole entry, looked up): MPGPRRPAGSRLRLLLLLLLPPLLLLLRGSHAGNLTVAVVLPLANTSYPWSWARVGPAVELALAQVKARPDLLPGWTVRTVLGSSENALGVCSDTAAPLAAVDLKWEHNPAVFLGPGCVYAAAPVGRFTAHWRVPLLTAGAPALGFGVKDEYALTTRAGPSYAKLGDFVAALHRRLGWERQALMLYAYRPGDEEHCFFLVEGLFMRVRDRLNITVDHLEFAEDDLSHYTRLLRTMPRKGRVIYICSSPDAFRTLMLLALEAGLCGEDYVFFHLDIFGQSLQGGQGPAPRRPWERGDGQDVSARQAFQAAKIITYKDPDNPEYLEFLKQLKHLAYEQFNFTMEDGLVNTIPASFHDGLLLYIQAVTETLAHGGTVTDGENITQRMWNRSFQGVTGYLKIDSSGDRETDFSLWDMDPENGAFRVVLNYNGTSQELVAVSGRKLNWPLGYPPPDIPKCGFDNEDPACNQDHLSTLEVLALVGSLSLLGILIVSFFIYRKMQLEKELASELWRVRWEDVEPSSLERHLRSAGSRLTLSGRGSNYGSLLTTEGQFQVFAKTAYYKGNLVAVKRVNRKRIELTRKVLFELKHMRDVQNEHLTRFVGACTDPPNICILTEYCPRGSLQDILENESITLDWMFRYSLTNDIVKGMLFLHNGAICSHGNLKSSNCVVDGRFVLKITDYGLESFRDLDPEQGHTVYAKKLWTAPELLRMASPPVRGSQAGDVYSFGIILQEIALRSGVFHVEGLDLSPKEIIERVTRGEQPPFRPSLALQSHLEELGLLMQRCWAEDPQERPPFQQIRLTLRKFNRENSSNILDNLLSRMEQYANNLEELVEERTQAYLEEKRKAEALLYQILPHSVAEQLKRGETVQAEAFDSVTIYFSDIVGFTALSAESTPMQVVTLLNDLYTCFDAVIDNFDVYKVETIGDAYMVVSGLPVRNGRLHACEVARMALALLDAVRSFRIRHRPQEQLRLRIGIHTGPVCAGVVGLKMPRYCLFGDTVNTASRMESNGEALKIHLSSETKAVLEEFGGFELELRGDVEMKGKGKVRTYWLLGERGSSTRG

[3] = target: Cytochrome P450 3A4 (Homo sapiens) (UniProt P08684); experiment: qHTS Assay for Inhibitors and Substrates of Cytochrome P450 3A4 (AID 884); note: potency is the fitted concentration of half-maximal effect; nearly all actives have a fitted effect of over 50% in size
Cytochrome P450 3A4 (Homo sapiens), sequence (P08684 whole entry, looked up): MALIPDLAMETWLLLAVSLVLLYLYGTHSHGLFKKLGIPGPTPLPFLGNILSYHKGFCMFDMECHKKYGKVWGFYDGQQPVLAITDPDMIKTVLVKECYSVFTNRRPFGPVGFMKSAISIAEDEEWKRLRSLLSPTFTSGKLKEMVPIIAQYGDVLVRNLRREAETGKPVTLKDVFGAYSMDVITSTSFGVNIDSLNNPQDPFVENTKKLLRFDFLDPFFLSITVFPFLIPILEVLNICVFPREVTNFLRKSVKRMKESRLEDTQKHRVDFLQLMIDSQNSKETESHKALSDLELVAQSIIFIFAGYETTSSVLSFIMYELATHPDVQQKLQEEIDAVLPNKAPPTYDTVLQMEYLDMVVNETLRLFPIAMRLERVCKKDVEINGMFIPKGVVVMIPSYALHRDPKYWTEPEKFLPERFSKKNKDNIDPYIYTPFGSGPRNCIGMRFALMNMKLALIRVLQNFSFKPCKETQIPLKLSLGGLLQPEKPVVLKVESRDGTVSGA
Outline: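 20 nM human CYP3A4 with 25 uM Luciferin-PPXE (at KM) in 200 mM KPO4, preincubated 10 min with compound; NADPH regeneration started a 60 min RT reaction. Luciferin detected by luminescence, normalized to 57 uM ketoconazole as full inhibition.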

[4] = target: Cytochrome P450 3A4 (Homo sapiens) (UniProt P08684); experiment: qHTS Assay for Activators of Cytochrome P450 3A4 (AID 885); note: nearly all actives have a fitted effect of over 65% in size
Outline: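 Signal was normalized against complete inhibition by 57 uM ketoconazole. The reaction used 20nM CYP3A4 with 25uM Luciferin-PPXE, 10-min compound preincubation and a 60-min NADPH-supported step at RT.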

Structure (SMILES)	Potency [1]	Potency [2]	Potency [3]	activity change, positive = activation [4]
COc1cc2c(cc1OC)[C@@H]1O[C@](c3ccsc3)(C2)Oc2c1c(=O)oc1ccc(F)cc21	inactive	inactive		
COC(=O)[C@@H]1CC[C@H](C)[C@@H](c2ccc(C)cc2)N1C(=O)c1ccc(C=NO[C@H](C)CN2CCCc3nc(C)c(C)cc32)cc1	1.51 µM (active)	inactive		
Cc1cc2c(c(=O)n1Cc1ccccc1)[C@H]1O[C@](c3ccsc3)(Cc3cc(C#N)ccc31)O2	inactive	inactive		
COC1=C[C@H](C(=O)NC2CCN(Cc3ccccc3)CC2)[C@H](C)[C@@H](c2ccccc2)CC1=O	inactive	inactive		
COC(=O)C(C(=O)OC)C1OC23CN(S(=O)(=O)c4ccc(C)cc4)C=CC2(C)C3c2ccccc21 (stereo not drawn)	inactive	inactive		
O=C1N(CC2CC2)c2cccc(Br)c2[C@@]12O[C@H](COc1ccccc1)CC1=CCCC12 (stereo partly drawn)	inactive	inactive		
O=C1N(Cc2ccccc2C(F)(F)F)c2ccccc2[C@@]12O[C@H](COc1ccccc1)CC1=C2CCC1	inactive	inactive		
COc1cccc([C@@H]2Oc3ccc(OC)cc3C(=O)[C@@H]2OC(=O)N[C@H]2CCCc3ccccc32)c1	inactive	inactive		
CCCNC(=O)OC[C@H]1O[C@H](CCON=Cc2ccc(C(=O)N3[C@H](C(=O)OC)CC[C@H](C)[C@@H]3c3ccc(C)cc3)cc2)C=C[C@H]1Oc1ccc(OC)cc1	inactive	inactive		
COc1ccc([C@]23Cc4cc(OC)c(OC)cc4[C@H](O2)c2c(cc(C)n(Cc4ccccc4)c2=O)O3)cc1	inactive	inactive		
Cc1cccc(C)c1Nc1oc(-c2ccccc2)nc1-c1ccccc1F	inactive	inactive		
Oc1c(CN2CCOCC2)cc2c(c1-c1c(O)c(CN3CCOCC3)cc3c1CCCC3)CCCC2	inactive	inactive		
CCCCCCC#Cc1cc(OC)c(OC)cc1C(N1CC(C)c2ccccc21)N1CC(C)c2ccccc21 (stereo not drawn)		inactive	3.16 µM (active)	-88.3% [at 11.4 µM]
C[C@H]1CC[C@H]2C(=O)N(Cc3ccc(Cl)cc3)C[C@H](O)CN2[C@H]1c1ccc(Br)cc1	inactive	inactive		
COC(=O)CCC(=O)N1C2=NC3=C(C(=O)N(Cc4ccc5c(c4)OCO5)C3=O)C3N(C)c4ccccc4[C@]23C[C@H]1CO (stereo partly drawn)	inactive	inactive		
CCOC(=O)CN1C(=O)[C@]2(O[C@H](COc3ccccc3)CC3=CCCC32)c2c(Br)cccc21 (stereo partly drawn)	inactive	inactive		
